# FBW7 act – activators of human E3 ligase FBW7. Q969H0. AlphaScreen FBW7–phospho-cyclin E peptide binding, activator screen. normalized activity (activation), % at 26.1 µM. 650,000 compounds, 0.13% hits; in the data active = normalized activity above about 1.9%;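 note: purified mutant Fbw7 with reduced substrate affinity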
# TEAD-YAP inh – TEAD-YAP interaction inhibition | 640,000 compounds, 1.4% hits | HEK-TIYL cells, TEAD-Gal4/YAP UAS-luciferase luminescence | inhibition, % at 9.12 µM; in the data active = inhibition above about 32%;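 note: 0% = median of test compound wells and 100% = reference inhibitor wells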
# MITF inh – human MITF inhibition, primary screen | AlphaScreen MITF homodimerization, bead proximity signal | O75030 | 650,000 compounds, 0.91% hits | AID 1259374 | inhibition, % at 2.6 µM; in the data active = inhibition above about 50%;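 note: 0% = vehicle wells with protein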
# GPR151 ag – activators of human GPR151; 650,000 compounds, 1% hits; PathHunter beta-arrestin GPR151 cells, luminescence; activation, % at 11.2 µM; Q8TDV0; in the data active = activation above about 4.9%;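 note: 0% = median of compound wells and 100% = cells with positive control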
# Target sequence (Q8TDV0 whole entry, looked up): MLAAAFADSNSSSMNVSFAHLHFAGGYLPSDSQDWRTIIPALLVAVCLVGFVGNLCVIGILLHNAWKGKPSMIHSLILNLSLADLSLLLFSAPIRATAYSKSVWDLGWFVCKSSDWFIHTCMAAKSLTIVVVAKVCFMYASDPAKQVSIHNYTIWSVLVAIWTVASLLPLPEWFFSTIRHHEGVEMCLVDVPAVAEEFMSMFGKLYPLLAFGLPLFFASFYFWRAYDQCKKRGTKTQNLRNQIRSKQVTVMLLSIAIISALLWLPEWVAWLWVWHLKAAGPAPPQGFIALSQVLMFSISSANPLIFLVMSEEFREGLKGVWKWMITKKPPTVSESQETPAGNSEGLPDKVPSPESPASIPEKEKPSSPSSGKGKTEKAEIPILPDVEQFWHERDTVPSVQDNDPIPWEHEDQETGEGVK
# Starred values were filed as active, the others as inactive. Compounds with a hit are over-represented: about 3.4% of the library has one in this group of screens.
SMILES,FBW7 act,TEAD-YAP inh,MITF inh,GPR151 ag
CC(=O)N(C1=C(N2CCCC2)C(=O)c2ccccc2C1=O)c1ccc(F)c(F)c1,0.0,22.3,-17.6,-3.6
O=C(OCc1cc(=O)n2c(n1)sc1ccccc12)C12CC3CC(CC(O)(C3)C1)C2,-0.1,75.1*,19.1,-1.3
C=CCNC(=O)c1cc(-c2cccc(O)c2)on1,-0.1,34.1*,2.4,-2.1
Nc1nc(Nc2ccc(N3CCOCC3)cc2)cc(Nc2nccc3ccccc23)n1,0.0,40.0*,16.9,1.2
CC(C)c1ccc(NC(=O)C2C3C=CC4(O3)C2C(=O)N(CCN(C)Cc2ccccc2)C4C(=O)NC2CCCCC2)cc1 (stereo not drawn),-0.1,5.5,-3.1,0.0
O=C(Cn1cnc2c(-c3ccc(F)cc3)csc2c1=O)NCCc1ccccc1,0.0,7.4,-0.8,-0.2
COc1ccc2c(=O)c(-c3cscn3)coc2c1,-0.1,44.2*,-3.0,-3.2
c1cc(Nc2nc3ncnc(Nc4ccc(N5CCOCC5)cc4)c3[nH]2)ccn1,-0.3,43.3*,14.8,-2.1
NC(c1nc2ncc(-c3ccncc3)cc2[nH]1)c1ccc(F)cc1F (stereo not drawn),3.5*,-10.8,45.5,-0.5
COc1ccc(C(C)C)cc1-c1cnc2ccc(NCc3ccco3)nn12,0.0,58.6*,-19.5,4.6
COc1ccc2cc3cc(C(=O)NC4CC4)sc3nc2c1,0.0,74.2*,-0.6,-5.1
COc1cc(NC(=O)C2CCN(c3ccc(Nc4ccccc4)nn3)CC2)cc(OC)c1OC,1.1,-14.8,9.9,-1.0
Oc1ccc(-c2csc(Nc3ccccc3)n2)cc1O,0.0,-14.8,66.3*,1.3
Cc1nc(NC(=O)c2cc3ccccc3o2)ccc1I,0.5,-13.8,19.4,-2.5
Cc1ccc(S(=O)(=O)N(CC(=O)NCC2CCCO2)c2ccccc2Cl)cc1 (stereo not drawn),-0.1,4.9,-18.8,1.4
COc1ccccc1NC(=S)NC(=O)c1ccccc1OC,0.0,39.4*,7.1,-1.1
COc1cccc(/C(C)=N/NC(=O)c2cc(-c3ccncc3)nc3ccccc23)c1,-0.1,48.8*,0.5,-0.8
Cn1cccc1CN1CCN(Cc2ccc(Br)cc2)CC1,0.0,-8.2,44.9,0.8
N#Cc1ccc(/C=N/NC(=O)c2cc(O)cc(O)c2)cc1,0.1,33.0*,-0.4,1.7
COc1ccc(NC2c3cccc4cccc(c34)C2NS(=O)(=O)c2ccc(Cl)cc2)cc1 (stereo not drawn),-0.1,4.7,9.4,-1.1
CCN1/C(=C/c2cccc[n+]2C)Sc2ccccc21,0.0,46.5*,-2.4,2.4
COc1ccc(NC(=O)COc2cccc(Cl)c2)c(OC)c1,0.0,-13.4,25.2,-0.9
Cc1ncoc1C(=O)N1CCC(Oc2ccc(C(=O)NCCc3ccccc3)cc2)CC1,-0.1,49.5*,-2.4,-0.5
CC(C)CNC(=O)c1cccc(NC(=O)CC(C)C)c1,-0.1,2.1,3.9,0.1
Nc1nc(N2CCOCC2)nc2c1ncn2Cc1ccc(C(F)(F)F)cc1,-0.2,-2.9,0.3,-0.4
SMILES,FBW7 act,TEAD-YAP inh,MITF inh,GPR151 ag
O=C(Nc1ccc(Br)cc1)c1ccc(F)c(S(=O)(=O)NCc2cccs2)c1,0.3,60.4*,7.4,0.1
C=CCOc1ccccc1CN[C@@H]1C[C@@H](C(=O)NC(C)C)N(C(C)C)C1,0.0,2.9,5.4,1.2
CC(=O)c1ccc(NC(=O)CC(C)c2ccccc2)cc1 (stereo not drawn),0.0,-17.6,7.6,1.6
CC(C)CC(c1nnnn1Cc1ccc(F)cc1)N1CCN(C)CC1 (stereo not drawn),0.0,3.4,8.2,2.3
COc1ccc(N2CCN(C(=O)CCl)CC2)cc1,0.6,49.1*,7.8,-1.3
COc1ccccc1C1(NC(=O)c2ccc(Cn3cccn3)o2)CCCC1,0.0,7.2,2.4,-0.4
Brc1ccc(-c2cn3c4ccccc4nc3n2CCCN2CCCCC2)cc1,2.2*,-2.2,7.2,-1.9
COc1ccc(Br)cc1/C=C1\N=C(c2cc(Br)ccc2OC)OC1=O,0.4,-10.3,13.1,0.2
Cc1ccoc1C(=O)N1CCC(Oc2ccc(C(=O)NCCc3ccccc3)cc2)CC1,0.0,82.9*,-15.8,0.6
COC(=O)c1c(C)oc2ccc(N(C(=O)c3ccc([N+](=O)[O-])cc3)S(=O)(=O)c3ccc(C)cc3)cc12,-0.1,58.5*,21.4,0.0
CC(C)c1ccc(-c2c(C#N)c(N)nc3sc(C(=O)Nc4ccc(Cl)cc4)c(N)c23)cc1,0.1,1.0,2.5,0.2
O=C(NNC(=O)c1nn(-c2ccc(Cl)cc2)cc1O)c1ccccc1F,-0.4,15.5,28.1,0.6
Cc1ccc(OCC(=O)NC2CCCC2)cc1,0.7,-21.7,-7.0,1.5
CC(=O)NC1(c2ccccc2)CCN(C(=O)C(C)(C)C)CC1,0.2,4.4,10.6,-1.3
Cc1ccc(CN(C)C(=O)CC2(c3ccccc3)CC(=O)N(Cc3ccncc3)C2=O)cc1 (stereo not drawn),-0.1,10.8,2.1,0.9
COc1ccc(C(=O)c2ccc(N(C)C)cc2)c(OC)c1,0.0,54.8*,4.2,0.5
O=C(Nc1cccc(Br)c1)c1cc(S(=O)(=O)N2CCCC2)ccc1Cl,0.5,35.2*,10.4,-1.0
COc1ccc2cc(Br)ccc2c1CC(=O)Nc1nc(C)cs1,0.0,37.8*,4.4,-0.9
O=C(C1CC12CCN(Cc1ccco1)CC2)N1CCN(Cc2ccccn2)CC1 (stereo not drawn),0.0,2.0,-3.6,0.4
O=C(O)c1cc2c(ccc3ccccc32)o1,0.0,-11.8,-4.9,-0.9
Cc1ccccc1CSc1nc2[nH]ncc2c(=O)[nH]1,0.0,-7.0,4.8,0.1
CCOC(=O)N1CCc2c(sc(NC(=O)c3ccccc3Br)c2C#N)C1,-0.1,53.3*,-3.9,4.7
COc1ccccc1/C=C/C=N/NC(=O)c1cc(-c2cccc([N+](=O)[O-])c2)n[nH]1,0.0,-7.0,7.4,-0.9
N=c1nc2n(c3ccccc13)Cc1ccccc1-2,0.0,71.2*,7.3,-1.0
Cc1ccc(OCC(=O)NC2CCCCC2)cc1C,0.3,-17.5,-3.6,-0.6
CN(C)C(=O)Cn1c(SCC(=O)N2CCCc3ccccc32)nc2ccccc21,0.1,34.6*,-6.1,-0.2
CN=c1scc(-c2cccs2)n1/N=C/c1ccccc1O,-0.1,95.0*,3.6,-4.9
CC(C)(C)c1ccc(OCC(=O)Nc2nccs2)c(Br)c1,0.0,90.8*,-2.6,-1.0

# Source: PubChem (The Scripps Research Institute Molecular Screening Center)
